In PubChem BioAssay (EPA / NIEHS) one finds outcome and AC50 data, which are given here for 15 compounds.

The target in test [1] is CCAAT/enhancer-binding protein beta (Homo sapiens) (UniProt P17676). Kind of test: ATG_C_EBP_CIS: Attagene CIS-FACTORIAL HepG2 Assay for human CCAAT/Enhancer Binding Protein (C/EBP) beta (AID 2282927). To be noted: HepG2 Attagene cis-factorial transcription factor reporter; actives raise or lower the signal. An outline of the steps:
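HepG2 transiently transfected with multiplexed reporter units under cis-regulatory promoters reporting endogenous C/EBPb activity. After 24 h exposure, reporter mRNA assayed by RT-PCR, fluorescent labelling, HpaI digestion and capillary electrophoresis; bidirectional fitting versus DMSO.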

Test [2] in a line: ATG_CMV_CIS: Attagene CIS-FACTORIAL HepG2 Assay for human CMV (Internal Marker) (AID 2282928).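 Further: endpoint acts as a background internal control marker rather than a target.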 To be noted: HepG2 CMV promoter reporter, transcription factor profiling; actives raise or lower the signal. An outline of the steps:
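Cell system: HepG2, transiently transfected multiple reporter units under cis promoters. Exposure: 24 h. Detection: RT-PCR, FAM labeling, HpaI digestion, capillary electrophoresis. Analysis: bidirectional, DMSO baseline.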

Test [3] can be described thus: ATG_DR4_LXR_CIS: Attagene CIS-FACTORIAL HepG2 Assay for human Liver X Receptor (LXR), DR4 submotif (AID 2282929). To be noted: HepG2 Attagene DR4 cis-reporter, mRNA transcription; actives raise or lower the signal. An outline of the steps:
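The endpoint is DR4-element-driven reporter transcripts after 24 h chemical exposure of transfected HepG2 cells. These were measured via RT-PCR and capillary electrophoresis, and gain or loss of signal was fitted relative to DMSO controls.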

Test [4] concerns the target Aryl hydrocarbon receptor (Homo sapiens) (UniProt P35869). Kind of test: ATG_Ahr_CIS: Attagene CIS-FACTORIAL HepG2 Assay for human Aryl Hydrocarbon Receptor (Ahr) (AID 2282930). The note with it: HepG2 AhR cis-factorial reporter transcription; actives raise or lower the signal. The method in brief: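 HepG2 cells transiently transfected with cis-element-driven multiplexed reporter units; endogenous AhR activity read as reporter mRNA 24 h after dosing, via RT-PCR, 6-FAM labelling, HpaI digestion and capillary electrophoresis. Bidirectional fit relative to DMSO.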

A short description of test [5]: ATG_AP_2_CIS: Attagene CIS-FACTORIAL HepG2 Assay for human Activator Protein 2 (AP-2) (AID 2282932). To be noted: HepG2 AP-2 cis-reporter, Attagene transcription factor profiling; actives raise or lower the signal. An outline of the steps:
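HepG2 cells transiently transfected with cis-element reporter units and exposed for 24 h. Reporter mRNA measured by RT-PCR, FAM labelling, HpaI digestion and capillary electrophoresis. Changes in either direction fitted relative to DMSO.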

Test [6] in a line: ATG_BRE_CIS: Attagene CIS-FACTORIAL HepG2 Assay for human Bone Morphogenetic Protein (BMP) Response Element (BRE) (AID 2282933). The note with it: HepG2 BMP response element reporter, Attagene transcription factor profiling; actives raise or lower the signal. The method in brief: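 HepG2 cells transiently transfected with CIS reporter units (endogenous TF activity, BMP response element), dosed 24 h. Reporter mRNA quantified by RT-PCR, fluorescent labelling and capillary electrophoresis; bidirectional fit vs DMSO baseline.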

The target in test [7] is Retinoic acid receptor alpha (Homo sapiens) (UniProt P10276). Kind of test: ATG_DR5_RAR_CIS: Attagene CIS-FACTORIAL HepG2 Assay for human Retinoic Acid Receptor Alpha (RARE), DR5 submotif (AID 2282934).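 On AC50: reporter responds to endogenous RAR alpha beta and gamma in HepG2 not RARA alone.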 The note with it: HepG2 Attagene cis-factorial RARE DR5 reporter, mRNA; actives raise or lower the signal. The method in brief:
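HepG2 cells transiently transfected with multiplexed reporter units; DR5 cis-element drives reporter through endogenous transcription factors. After 24 h dosing, reporter mRNA quantified by RT-PCR, fluorescent labeling, HpaI digestion and capillary electrophoresis; bidirectional fitting versus DMSO.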

Test [8] has as its target Transcription factor E2F1 (Homo sapiens) (UniProt Q01094). Kind of test: ATG_E2F_CIS: Attagene CIS-FACTORIAL HepG2 Assay for human E2F Transcription Factor 1 (AID 2282935). To be noted: HepG2 Attagene cis-reporter, E2F reporter RNA transcripts; actives raise or lower the signal. The method in brief:
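Endogenous E2F1 activity read through cis-promoter reporter units transfected into HepG2. After 24 h compound treatment, reporter mRNA measured by RT-PCR, HpaI digestion and capillary electrophoresis. Bidirectional fit versus DMSO.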

Test [9] in a line: ATG_E_Box_CIS: Attagene CIS-FACTORIAL HepG2 Assay for human Enhancer Box (E-box) (AID 2282936). To be noted: HepG2 E-box cis-reporter transcription, actives raise or lower the signal. The method in brief: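 HepG2 cells transiently transfected with multiplexed cis-element reporter units, dosed 24 h; reporter mRNA quantified by RT-PCR, 6-FAM labelling, HpaI digestion and capillary electrophoresis. E-box (USF1) signal fitted bidirectionally vs DMSO.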

The nature of test [10]: ATG_AP_1_CIS: Attagene CIS-FACTORIAL HepG2 Assay for human Activator Protein 1 (AP-1) (AID 2282931). To be noted: HepG2 Attagene cis-factorial AP-1 reporter mRNA; actives raise or lower the signal. An outline of the steps: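 Readout is reporter transcript level from endogenous transcription factor activity, quantified by RT-PCR with fluorescent primer extension and capillary electrophoresis. Transiently transfected HepG2 cells, 24 h exposure. Curves fitted both directions versus DMSO.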

Molecules are shown by their SMILES. Active and inactive are the calls of the source. How the source made its calls: active means hit-call score of the fitted dose curve at least 0.9, where 1 is the maximum; inactive means score below 0.9.

Transcription factor E2F1 (Homo sapiens), sequence (Q01094 whole entry, looked up): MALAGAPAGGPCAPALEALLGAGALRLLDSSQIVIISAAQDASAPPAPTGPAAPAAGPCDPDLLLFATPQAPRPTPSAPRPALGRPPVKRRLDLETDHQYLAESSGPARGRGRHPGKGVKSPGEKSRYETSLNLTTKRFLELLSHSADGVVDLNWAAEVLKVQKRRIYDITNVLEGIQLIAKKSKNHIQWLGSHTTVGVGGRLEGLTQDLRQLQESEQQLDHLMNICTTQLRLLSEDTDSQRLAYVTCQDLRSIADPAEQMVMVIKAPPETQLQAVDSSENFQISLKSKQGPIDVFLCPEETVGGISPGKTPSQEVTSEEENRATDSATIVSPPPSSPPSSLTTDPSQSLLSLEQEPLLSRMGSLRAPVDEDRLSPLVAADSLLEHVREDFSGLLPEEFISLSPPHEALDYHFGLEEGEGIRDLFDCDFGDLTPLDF
Retinoic acid receptor alpha (Homo sapiens), sequence (P10276 whole entry, looked up): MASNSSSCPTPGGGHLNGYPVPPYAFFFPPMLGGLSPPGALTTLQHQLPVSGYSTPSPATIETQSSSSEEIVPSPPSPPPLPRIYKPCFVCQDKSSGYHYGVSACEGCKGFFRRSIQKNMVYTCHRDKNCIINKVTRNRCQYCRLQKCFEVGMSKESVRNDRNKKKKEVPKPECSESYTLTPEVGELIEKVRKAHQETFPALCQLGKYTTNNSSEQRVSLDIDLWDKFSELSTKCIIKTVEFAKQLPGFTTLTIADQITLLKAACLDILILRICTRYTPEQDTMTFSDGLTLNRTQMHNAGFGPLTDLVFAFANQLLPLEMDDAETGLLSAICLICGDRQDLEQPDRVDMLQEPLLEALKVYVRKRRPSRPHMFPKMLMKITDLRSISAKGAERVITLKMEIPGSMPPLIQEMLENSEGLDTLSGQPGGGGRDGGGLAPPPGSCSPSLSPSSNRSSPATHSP
CCAAT/enhancer-binding protein beta (Homo sapiens), sequence (P17676 whole entry, looked up): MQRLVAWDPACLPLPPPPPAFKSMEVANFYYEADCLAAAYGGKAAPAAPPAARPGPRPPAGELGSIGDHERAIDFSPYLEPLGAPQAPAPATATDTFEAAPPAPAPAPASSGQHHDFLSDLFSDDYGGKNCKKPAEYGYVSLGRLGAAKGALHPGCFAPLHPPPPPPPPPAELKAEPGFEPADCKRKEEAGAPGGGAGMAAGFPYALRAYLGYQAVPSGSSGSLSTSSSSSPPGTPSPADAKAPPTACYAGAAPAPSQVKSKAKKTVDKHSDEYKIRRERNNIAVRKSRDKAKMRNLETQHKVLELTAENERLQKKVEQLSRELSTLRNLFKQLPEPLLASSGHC
Aryl hydrocarbon receptor (Homo sapiens), sequence (P35869 whole entry, looked up): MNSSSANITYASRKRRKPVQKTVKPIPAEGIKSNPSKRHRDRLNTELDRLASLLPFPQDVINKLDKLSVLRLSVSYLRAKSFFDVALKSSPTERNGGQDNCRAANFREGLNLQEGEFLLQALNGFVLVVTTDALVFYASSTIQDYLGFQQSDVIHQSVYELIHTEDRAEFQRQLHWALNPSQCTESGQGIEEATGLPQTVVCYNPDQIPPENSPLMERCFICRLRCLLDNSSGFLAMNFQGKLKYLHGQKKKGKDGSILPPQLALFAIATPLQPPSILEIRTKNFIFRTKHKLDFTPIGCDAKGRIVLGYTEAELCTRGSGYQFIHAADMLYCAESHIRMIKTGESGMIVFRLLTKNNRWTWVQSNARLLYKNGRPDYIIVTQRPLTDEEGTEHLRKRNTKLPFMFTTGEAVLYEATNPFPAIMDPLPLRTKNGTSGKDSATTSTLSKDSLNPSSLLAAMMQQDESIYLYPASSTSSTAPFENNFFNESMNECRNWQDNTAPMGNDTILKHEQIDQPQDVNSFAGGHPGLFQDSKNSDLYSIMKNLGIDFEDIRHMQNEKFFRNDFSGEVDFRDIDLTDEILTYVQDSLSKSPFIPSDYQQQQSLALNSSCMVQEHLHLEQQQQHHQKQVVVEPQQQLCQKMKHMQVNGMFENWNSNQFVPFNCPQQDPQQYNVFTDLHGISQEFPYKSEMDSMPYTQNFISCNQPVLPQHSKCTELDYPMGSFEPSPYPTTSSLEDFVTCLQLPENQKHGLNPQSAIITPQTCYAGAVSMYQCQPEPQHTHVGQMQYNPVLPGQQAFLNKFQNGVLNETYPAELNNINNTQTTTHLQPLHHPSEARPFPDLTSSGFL

In the case of `COCCl`, the result in test [1], in [2], in [3], in test [4], in test [5] and in [6] was inactive. Also, the compound was classed as inactive in test [7], in [8] and in [9].
For `CC(C)CP(=S)(S)CC(C)C`, the result in [1], in test [2], in [3], in test [4], in test [10] and in test [6] was inactive. For the same compound, the compound was called inactive in test [7], in test [8] and in [9].
With `O=[N+]([O-])c1ccc(Cl)c([N+](=O)[O-])c1`, the outcome in test [1], in [2], in [4], in [10], in test [6] and in test [8] was inactive. Besides, the half-maximal activity concentration (AC50) is 5.36 µM (active) in [3], 6.06 µM (active) in test [5] and 6.14 µM (active) in [9].
Regarding `Clc1ccc(C(Cl)(Cl)Cl)cn1`, the outcome in test [1], in test [2], in test [3], in test [10], in [5] and in [6] was inactive. Also, the result in test [7], in test [8] and in test [9] was inactive. Also, the AC50 in test [4] was 5.67 µM (active).
On to `CCN(CC)C(=O)C(Cl)=C(C)OP(=O)(OC)OC`, for which the result in test [1], in test [2], in test [3], in test [4], in test [10] and in test [5] was inactive. The outcome in test [6], in test [7], in test [8] and in test [9] was inactive.
Regarding `BrCc1ccc(Br)cc1`, the outcome in test [1], in [2], in [3], in [5], in test [6] and in test [7] was inactive. Besides, the outcome in test [9] was inactive. Further, in test [4], the AC50 is 60.9 µM (active).
Turning to `C=CC(=O)[O][Sn]([CH2]CCC)([CH2]CCC)[CH2]CCC`, the result in test [1], in [2], in test [5] and in [8] was inactive. For the same compound, the AC50 is 0.607 µM (active) in [3]; 0.704 µM (active) in test [4]; 0.128 µM (active) in test [10]; 0.217 µM (active) in test [6]; 0.0229 µM (active) in test [7]; 0.551 µM (active) in test [9].
Regarding `CN(C)[C@@H]1C(=O)C(C(N)=O)=C(O)[C@@]2(O)C(=O)C3=C(O)c4c(O)ccc(Cl)c4[C@@](C)(O)[C@H]3C[C@@H]12`, the outcome in test [1], in test [3], in [4], in test [5], in test [7] and in test [9] was inactive. In addition, the values for the AC50 in [2] and in [6] were 25.9 µM (active) and 30.3 µM (active), respectively.
On to `OC(Cc1ccccc1Cl)(Cn1[nH]cnc1=S)C1(Cl)CC1` (centres undefined), for which the result in test [1], in [2], in test [3], in test [4], in test [5] and in test [6] was inactive. For the same compound, the compound was called inactive in [8] and in test [9]. The AC50 in test [10] was 53 µM (active).
For `CCCSP(=S)(OCC)Oc1ccc(SC)cc1` (centres undefined), the outcome in test [1], in [2], in test [3], in test [4], in test [10] and in test [5] was inactive. Moreover, the compound was called inactive in test [6], in test [8] and in test [9].
Regarding `Clc1cc(C(Cl)(Cl)Cl)cnc1Cl`, the outcome in test [1], in test [2], in test [4], in test [5], in test [6] and in test [7] was inactive. Moreover, the AC50 was 12.6 µM (active) in [10] and 4.54 µM (active) in test [9].
As for `CNC(=O)CSP(=O)(OC)OC`, the result in [1], in [2], in test [3], in test [4], in [10] and in test [5] was inactive. Moreover, the compound was classed as inactive in test [6], in test [7], in test [8] and in test [9].
For `CC(C)(COCC1CO1)COCC1CO1` (centres undefined), the result in [2], in test [3], in test [4], in test [10], in [5] and in [6] was inactive. In addition, the result in [8] and in test [9] was inactive.
Take `CCOP(=O)(OCC)SCCSCC`: the result in [1], in test [2], in test [3], in test [4], in [6] and in test [7] was inactive. For the same compound, the call in test [8] and in test [9] was inactive.
On to `Oc1cccc(-c2ccccc2)c1`, for which the result in [1], in test [3], in test [4], in [5], in test [7] and in test [9] was inactive. Moreover, the AC50 in test [2] is 67.7 µM (active); in test [10], 65.1 µM (active); in [6] it was 73.5 µM (active).
